The results in this text go back to PubChem BioAssay AID1063 (University of Pittsburgh Molecular Library Screening Center, 2008).

The campaign covered roughly 200,000 compounds. About 18,000 (9%) were called active. No stated cut-off is given here; in the data, active means inhibition above about 50%; inactive means the rest. Many of the other results were omitted from the sample, so actives are more common in it than they were.

This assay is described as follows: antileishmanial activity against promastigotes – primary screen (AID 1063).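 Further: promastigotes grown with compound for 44 hours at 28 °C.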 The conditions noted are these: Leishmania major promastigotes, resazurin fluorescence viability; at 10 µM; hits give high values. A general note: Resazurin is reduced to fluorescent resorufin, in cell work by metabolically active cells.
Take `COc1ccc(C(=O)O/N=C(\N)Cc2ccc(Cl)cc2Cl)cc1OC`: the inhibition was 71.9% (active).

As to `O=C(NCCc1ccccc1)C1CCC(Cn2c(=O)c3ccccc3n(Cc3cccnc3)c2=O)CC1` (stereo not given), the inhibition was 73.5% (active).

With `Cc1ccc(-c2csc3nnc(SCC(=O)NCc4ccco4)n23)cc1`, the inhibition is -1.56% (inactive). With `Cc1cc(C)nc(N/N=C/c2c(C)oc3ccccc23)n1`, the inhibition was 3.92% (inactive).

As to `COc1cccc(NC(=S)N(CCc2c(C)[nH]c3ccccc23)Cc2ccco2)c1`, the inhibition is 19.9% (inactive). Turning to `C(=N/Nc1cc(N2CCOCC2)nc(N2CCOCC2)n1)/c1ccccc1`, the inhibition was -1.17% (inactive). In the case of `C/C=C/c1ccc(OCCOc2ccc(C=O)cc2OC)c(OC)c1`, the inhibition is -4.56% (inactive). Under `C/C(N)=C(/C#N)C(=O)COC(=O)CNS(=O)(=O)c1ccc(C)cc1` stands -2.53% (inactive). The value for `CCCCOC(=O)c1ccc(NC(c2ccc(C)cc2)P(=O)(OC)OC)cc1` (stereo not given) was 2.9% (inactive); that for `CN(C)S(=O)(=O)c1cccc(C(=O)Nc2cccnc2)c1` was -3.68% (inactive); that for `S=C(NCCc1ccccc1)N1CCn2cccc2C1c1ccncc1` (stereo not given) was 81.9% (active). Under `O=C(NCCc1c[nH]c2ccccc12)c1cc2ccccc2oc1=O` stands 1.33% (inactive); under `Cc1ccc(-n2[nH]c(C)c(/C=N/N3C(=O)c4cccc5cccc(c45)C3=O)c2=O)cc1`, -6.15% (inactive). As for `COc1ccc(/C=C(\C#N)C(=O)NCCCn2ccnc2)cc1`, the inhibition was 55.7% (active).

For `CCOC(=O)C1(S(=O)(=O)c2ccc(Cl)cc2)CCN(Cc2ccccc2)CC1`, the inhibition was 29.3% (inactive). Under `COc1ccc(/C=C/C(=O)NC(=S)NN2CCCCC2c2cccnc2)cc1` (stereo not given) stands 69.9% (active).

`COc1cc(SC)ccc1C(=O)Nc1cc(C)ccn1`: the inhibition is 25.5% (inactive). The value for `COc1cc(/C=C/C(=O)OCC(=O)N2CCOCC2)ccc1OCC#N` was -11.6% (inactive); that for `CCOC(=O)C1C(c2ccc(Cl)cc2)NC(=S)NC1(O)C(F)(F)F` (stereo not given) was -2.87% (inactive). In the case of `CC1(c2ccccc2)CC(C)(C)N(C(=O)c2cc([N+](=O)[O-])cc([N+](=O)[O-])c2)c2ccccc21` (stereo not given), the inhibition is 99.6% (active).

As for `CCCCNC(=O)CCn1c(=S)[nH]c2cc3c(cc2c1=O)OCO3`, the inhibition was -1.74% (inactive).

Consider `CCN(Cc1ccccc1)S(=O)(=O)c1cc(C(=O)O)ccc1OC`, for which the inhibition is -8.56% (inactive). Under `O=S(=O)(c1ccc2c(c1)OCCO2)N1CCc2ccccc21` stands -6.88% (inactive). Take `COc1ccc(C2CC(c3ccccc3)=NN2C(=O)COC(=O)COc2ccccc2)cc1` (stereo not given): the inhibition was 2.56% (inactive).

Take `CCC(=O)Nc1sc(C(=O)Nc2ccccc2)c(C)c1C(=O)OC`: the inhibition was 0.3% (inactive).

`CCOc1ccccc1N1CCN(C(=O)COc2ccc3c(C)cc(=O)oc3c2)CC1`: the inhibition is 43.7% (inactive). The value for `COc1cccc(N(C(=O)C2COc3ccccc3O2)C(C(=O)NC2CCCCC2)c2ccc(O)cc2)c1` (stereo not given) was 98.3% (active); that for `COc1ccc(NC(=O)CSc2nnc(-c3ccccc3F)n2C2CC2)cc1S(N)(=O)=O` was 2.82% (inactive); that for `CCS(=O)(=O)N1Cc2ccccc2CC1C(=O)Nc1nc2ccc(F)cc2s1` (stereo not given) was 19.1% (inactive). Under `COCCNC(=O)/C(C#N)=C/c1cccc(OCc2ccccc2)c1` stands 47% (inactive); under `CCOc1ccc(N2C(=O)Nc3ccccc3C2(O)C(=O)NCc2ccco2)cc1` (stereo not given), -6.71% (inactive); under `Cc1nnc(SCCCCSc2nnc(C)c(=O)[nH]2)[nH]c1=O`, -5.64% (inactive). Under `Cc1ccccc1CN1C[C@@H]2C[C@@H](c3ccc4nsnc4c3)N3CCC[C@@]23C1=O` stands 78.4% (active); under `Cn1cccc1-c1nc2ccccc2n1C`, 6.87% (inactive); under `CCN1C(=O)C(CC(=O)Nc2cc(C)ccc2C)SC1=Nc1ccc(S(N)(=O)=O)cc1` (stereo not given), 10.5% (inactive). On to `CCOc1ccc(CN2CCN(Cc3ccon3)CC2CCO)cc1` (stereo not given), for which the inhibition was -5.47% (inactive). For `N#Cc1ccc(-c2nc3cc(C#N)c(C#N)cc3nc2-c2ccccc2)cc1C#N`, the inhibition is 59% (active).

Take `COc1ccccc1N(C)S(=O)(=O)c1ccc(C(=O)N2CCC(C(N)=O)CC2)cc1`: the inhibition was 3.34% (inactive).

On to `COc1ccc(N2CCN(c3ccc([N+](=O)[O-])nc3)CC2)cc1`, for which the inhibition was -3.36% (inactive). Under `Cn1c(C(=O)NCCCN2CCCCC2)cc2sccc21` stands 74.1% (active); under `Cc1cccc(N2Cc3ccccc3C2=NC(=O)c2ccc(Cl)nc2)c1`, 4.02% (inactive). The value for `Cc1[nH][nH]c(=O)c1C(c1ccc2c(c1)OCO2)c1c(C)[nH][nH]c1=O` was 25.9% (inactive). Under `Fc1cc(F)c2nc(N3CCOCC3)sc2c1` stands -5.44% (inactive).

Consider `Cn1c(N)c(C(=O)COC(=O)c2cnc(Cl)c(Cl)c2)c(=O)n(C)c1=O`, for which the inhibition was -4.42% (inactive).

`CCOc1ccc(NC(=O)NNC(=O)c2ccc(Cl)cc2Cl)cc1`: the inhibition was -5.16% (inactive).

With `CN1CCN(c2ccc(S(=O)(=O)N3CCCCC3)cc2NC(=O)Cc2ccccc2F)CC1`, the inhibition is 67.6% (active). Regarding `CCOc1ccc(C(O)Cn2c(=N)n(CCN3CCCCC3)c3ccccc32)cc1` (stereo not given), the inhibition was 80.6% (active). Under `Cc1cccc(N(C(=O)Cc2cccs2)C(C(=O)NCc2ccco2)c2ccncc2)c1` (stereo not given) stands 6.9% (inactive).

With `CCOC(=O)c1c(NC(=O)C2CC=CCC2C(=O)O)sc(C)c1CC` (stereo not given), the inhibition is 0.64% (inactive). Under `CCC1CCCCN1CCCNC(=O)c1cc2c(Cl)nc3ccccc3c2s1` (stereo not given) stands 100% (active); under `COc1cccc(NC(=O)c2ccc3c(SCC(=O)O)c4c(nc3c2)CCCC4)c1`, 7.5% (inactive). As for `Cc1ccc(-c2csc(NC(=O)c3cnccn3)n2)cc1C`, the inhibition is -7.05% (inactive). The value for `Cc1c(CCOC(=O)c2cc([N+](=O)[O-])ccc2Cl)sc[n+]1CCCCS(=O)(=O)[O-]` was -8.59% (inactive). The value for `Cc1c(C(=O)Nc2ccccc2)sc2nc3n(c(=O)c12)CCCCC3` was 61.8% (active); that for `O=c1[nH]c(CN2CCOCC2)nc2scc(-c3ccccc3)c12` was -8.93% (inactive); that for `COC(=O)[C@H](Cc1ccccc1)NC(=O)N1CC(C)OC(C)C1` (stereo not given in full) was 15.6% (inactive).

As to `Cc1ccc(-c2cc(C(=O)N/N=C/C=C/c3ccco3)c3ccccc3n2)cc1C`, the inhibition was 55.7% (active). The value for `O=C(CC1Nc2ccccc2NC1=O)Nc1ccccc1NC(=O)CC1Nc2ccccc2NC1=O` (stereo not given) was -4.12% (inactive); that for `Cc1cc(C)cc(N(CC(=O)NCCSCc2ccco2)S(C)(=O)=O)c1` was -4.83% (inactive).

With `Cc1cc(Br)ccc1NC(=O)C1CCCO1` (stereo not given), the inhibition was -3.76% (inactive).

One may read the inhibition as the change of the read-out against control, counted positive when it falls.
